Bioassay records as filed in PubChem.
Sampled rows, rich in hits. Any-hit rate of the full collection: about 1%.
Efflux pump mplx – antifungal efflux pump inhibition, Nile Red retention; S. cerevisiae Candida pump triplex; actives 0.44% (n = 330,000); AID 485275; inhibition, % at 10 µM;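 active means plate passing quality check with inhibition over a set limit, or well fluorescence over plate mean plus 4 SD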;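 further: Nile Red retained in pooled yeast measured as flow cytometry median fluorescence; 0% = buffer negative control and 100% = Enniatin B positive control; higher means more Nile Red kept so more efflux inhibition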
A1 inh – inhibitors of the anti-apoptotic protein A1, read as caspase activation; MEF A1-2A-BIM cells, Caspase-Glo 3/7 luminescence, 3 h; percent of clofoctol response, vehicle zero; caspase activation, % (test concentration not listed); actives 0.066% (n = 330,000);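 active means over half of replicate activation scores above 10%, or exactly half above 10 with the replicate mean above 10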
NPR2 activator – GC-B (human) receptor activation | P20594 | HEK293-GC-B cells, CNP EC30, cGMP TR-FRET; 0% at EC30 CNP, 100% saturating CNP | activation, % at 10 µM | actives 0.11% (n = 370,000);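 active means activation at 10 µM reaching about 35% in either raw or pattern-adjusted values, limit read from the data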
Target sequence (P20594 whole entry, looked up): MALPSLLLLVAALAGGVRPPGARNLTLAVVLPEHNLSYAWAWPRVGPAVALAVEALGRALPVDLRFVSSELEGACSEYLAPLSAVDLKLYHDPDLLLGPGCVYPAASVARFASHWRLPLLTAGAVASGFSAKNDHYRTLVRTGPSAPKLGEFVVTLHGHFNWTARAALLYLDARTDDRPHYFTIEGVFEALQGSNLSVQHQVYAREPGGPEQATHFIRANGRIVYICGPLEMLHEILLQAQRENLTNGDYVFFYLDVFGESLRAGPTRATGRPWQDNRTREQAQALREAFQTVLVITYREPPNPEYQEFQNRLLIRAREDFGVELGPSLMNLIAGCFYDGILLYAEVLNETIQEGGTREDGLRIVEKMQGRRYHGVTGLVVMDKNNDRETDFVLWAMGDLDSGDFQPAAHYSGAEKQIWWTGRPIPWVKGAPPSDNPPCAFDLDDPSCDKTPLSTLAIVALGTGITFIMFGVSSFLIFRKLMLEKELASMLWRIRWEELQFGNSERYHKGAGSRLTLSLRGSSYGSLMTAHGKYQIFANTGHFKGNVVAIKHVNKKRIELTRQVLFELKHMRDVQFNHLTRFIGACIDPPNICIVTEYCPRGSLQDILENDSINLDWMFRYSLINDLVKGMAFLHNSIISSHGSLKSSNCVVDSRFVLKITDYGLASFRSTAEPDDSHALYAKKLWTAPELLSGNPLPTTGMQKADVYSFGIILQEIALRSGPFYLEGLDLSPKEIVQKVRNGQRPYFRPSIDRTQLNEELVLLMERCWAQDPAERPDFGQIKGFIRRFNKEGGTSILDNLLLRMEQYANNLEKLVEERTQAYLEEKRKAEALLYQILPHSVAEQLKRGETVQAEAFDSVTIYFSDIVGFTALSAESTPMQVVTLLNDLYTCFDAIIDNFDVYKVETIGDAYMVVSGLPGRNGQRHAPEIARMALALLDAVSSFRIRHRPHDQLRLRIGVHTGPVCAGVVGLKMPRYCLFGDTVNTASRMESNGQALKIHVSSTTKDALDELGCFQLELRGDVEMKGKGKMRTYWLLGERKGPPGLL
HSV augment – increases HSV replication in cells; HSV replication augmentation in cells, fold increase; maximum fold increase; actives 0.005% (n = 220,000); AID 1956; in the data active means maximum fold increase above about 1.5; tested in PC3 cells
H9c2 TAG inh – reduces triacylglycerol accumulation in H9c2 cells. Nile Red lipid (TAG) fluorescence; cells loaded with 200 µM oleic acid. inhibition, % at 12.5 µM. actives 0.66% (n = 230,000);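 active means pattern-corrected inhibition of lipid staining of at least 50% with the nuclear-stain viability signal not falling by more than 50%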;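 further: 0% = DMSO wells and 100% = triacsin C control wells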
NPR1 activator – GC-A (human) enzyme activation | P16066 | HEK293 GC-A cells, cGMP TR-FRET, EC30 ANP; 0% at EC30 ANP, 100% saturating ANP | activation, % at 10 µM | actives 0.14% (n = 370,000); in the data active means activation above about 40%
H9c2 TAG conf – triacylglycerol accumulation inhibition, confirmation; H9c2 lipid accumulation, Nile Red fluorescence; cells loaded with 200 µM oleic acid; actives 71% (n = 990); inhibition, % at 12.5 µM; shares compounds with H9c2 TAG inh;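 active means mean inhibition across replicates of 40% or more; inactive means mean inhibition below 40%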;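 further: plate controls were DMSO only wells for no effect and Triacsin C treated wells for full effect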
An asterisk follows results filed as active; i = inactive; / = not tested or not shown.

SMILES	Efflux pump mplx	A1 inh	NPR2 activator	HSV augment	H9c2 TAG inh	NPR1 activator	H9c2 TAG conf
COC(=O)[C@]12C[C@H](CC(=O)NCc3ccccc3)C(=O)N(Cc3ccco3)C1=C[C@H](COCc1ccccc1)O[C@@H]2C	/	/	4	/	/	0	/
COC(=O)[C@H](C(C)C)N(CCCc1cn(Cc2ccc(C)cc2)nn1)S(=O)(=O)c1ccc(F)cc1Br	/	/	4	/	/	-1	/
CN1CCN(C(c2ccccn2)c2cc(Cl)c3cccnc3c2O)CC1 (centres undefined)	0	1	-7	i	6	-6	/
C=C(C)CSc1nnc(-c2cc(-c3ccc(OC)cc3)n[nH]2)n1N	/	/	-6	/	/	-3	/
COC(=O)[C@]1(Cc2ccccc2)N[C@H](c2ccc(-c3cccc(Cl)c3)c(OC)c2)[C@@H]2C(=O)N(C)C(=O)[C@@H]21	/	/	-1	/	55*	-8	45*
CCCN(C(=O)CCc1cn(CCC)c2ccccc12)c1ccc(Oc2cccnc2)cc1	/	/	-8	/	/	-7	/
C=CCN1C(=O)[C@H](CC(=O)N2CCOCC2)[C@@]2(C(=O)OCC)CCCC=C12	/	/	8	/	/	1	/
O=C(Nc1ccc2c(c1)OCCO2)c1cc2sccc2n1Cc1ccccc1	0	1	1	i	60*	-1	26
CCOC(=O)c1cc(CC)sc1NC(=O)c1cc(OC)c(OC)c(OC)c1	0	0	-3	i	66*	5	37
CCCCOc1ccc(NC(=O)C(=O)NCCC2=CCCCC2)cc1	0	-1	5	i	64*	-3	8
COc1cc(-c2nc3c(c(C)nn3-c3ccccc3)c3cc(OC)c(OC)cc23)ccc1O	0	-1	-5	i	62*	1	58*
Cc1cc(NC(=O)c2ccccc2F)n(-c2nc3ccccc3[nH]2)n1	0	-1	-2	i	64*	19	57*
N#CC1C=Cc2c(ccc3ccccc23)N1C(=O)c1ccccc1 (centres undefined)	/	/	-4	/	60*	-8	56*
COCCNC(=O)c1cc2c(-c3ccc(Cl)cc3)nn(C)c2s1	0	0	2	i	52*	9	45*
CCCCNC(=O)Nc1ccc(C2SCCS2)cc1	0	0	3	i	57*	4	-9
CCOC(=O)[C@]12CCCCC/C=C\1N(CCc1ccc(Cl)cc1)C(=O)[C@H]2CC(=O)N1CCCCC1	/	/	-2	/	/	-4	/
C=C1c2nc3ccccc3n2C=C(c2ccc(C)cc2)N1c1ccccc1	/	/	3	/	56*	10	80*
CCO[C@@H]1OC(C(=O)N2CCN(Cc3ccc4c(c3)OCO4)CC2)=C[C@H](C)[C@H]1CCCO	0	1	-3	i	53*	2	-5
CC(=O)OC12CCCN(C1)/C(=C/c1ccc(Cl)cc1)C2 (centres undefined)	/	/	-10	/	/	2	/
COC(=O)C1=C(C)N(Cc2ccccc2)C(=NCC(C)C)N[C@H]1c1cccc(F)c1	0	1	-25	/	92*	-18	73*
CCOC(=O)[C@@]12CCC3=C1N(CCC3)C(=O)[C@H](CC(=O)NCC13CC4CC(CC(C4)C1)C3)C2	/	/	3	/	/	-1	/
COc1ccc(CNC(=O)Nc2nc(C(N)Cc3ccc(Cl)cc3)cs2)cc1 (centres undefined)	/	/	-12	/	50*	-8	59*
Cc1ccc(C(=O)Nc2cccc(C(F)(F)F)c2)cc1NC(=O)c1c[nH]c2cc(C(F)(F)F)ccc2c1=O	0	0	7	/	7	4	/
Cc1ccc(-n2c(SCC(=O)Nc3ccc(Oc4ccccc4)cc3)nnc2-c2cccc(C)c2)cc1	/	/	4	/	/	-2	/
C[C@@H]1CN([C@@H](C)CO)C(=O)c2cccc(NC(=O)C3CCCCC3)c2O[C@@H]1CN(C)Cc1ccc(Cl)c(Cl)c1	1	2	-8	/	55*	-1	70*
SMILES	Efflux pump mplx	A1 inh	NPR2 activator	HSV augment	H9c2 TAG inh	NPR1 activator	H9c2 TAG conf
CC(C)CN1C(=O)C[C@@]2(C(=O)N(C)c3ccc(NC(=O)C(C)(C)C)cc32)C1c1ccccc1 (some centres undefined)	/	/	0	/	/	2	/
C[C@@H]1CN([C@H](C)CO)C(=O)c2c(c3ccccc3n2C)-c2ccccc2CO[C@H]1CN(C)Cc1ccc(-c2ccccc2)cc1	/	/	-5	/	84*	0	53*
CCOC(=O)c1cc(CC)sc1NC(=O)c1cc([N+](=O)[O-])ccc1N1CCOCC1	1	0	3	i	91*	4	60*
COC(=O)[C@]1(CC(C)C)N[C@H](c2ccc(-c3cccc(Cl)c3)cc2)[C@@H]2C(=O)N(C)C(=O)[C@@H]21	0	0	-9	/	61*	-1	36
Cc1ccc(-c2nc(NC(=O)c3cc(C(C)(C)C)nn3C)sc2C)cc1Cl	0	0	-6	i	68*	4	86*
Cc1ccccc1NC(=O)c1ccc(N/N=C/c2ccccc2O)c([N+](=O)[O-])c1	0	2	3	/	17	-3	/
C=CCN1[C@H](C)COc2cc(N3CCSCC3)ccc2S1(=O)=O	/	/	-6	/	/	-5	/
Cc1ccc(C(=O)NCCN2C3=NC[C@H](C(C)C)N3C[C@H]2Cc2ccc(O)cc2)cc1Br	0	1	-9	i	57*	-1	40*
COc1ccc(C=O)cc1-c1cc(C(C)=O)c2n(c1=O)CCC2	/	/	2	/	/	1	/
COc1cc2c3c(c1)c(C1=NC(=S)NC1=O)c(O)n3C(C)(C)C=C2C	0	-1	0	i	83*	-4	66*
COc1ccc(-n2c(-c3ccc(Cl)cc3)c[n+]3c2CCc2ccccc2-3)cc1	0	1	-6	i	-24	-2	/
C[C@@H]1CN([C@H](C)CO)C(=O)c2cccc(NC(=O)Nc3ccc(C(F)(F)F)cc3)c2O[C@H]1CN(C)S(=O)(=O)c1cccs1	0	1	-6	/	71*	-6	63*
COc1ccc2c(c1)c1ccccc1n2C	0	0	0	i	-2	-1	/
C=CCN1C(=O)[C@@H](CC(=O)NCCCOC)[C@]2(C(=O)OC)CCCCC=C12	/	/	1	/	/	1	/
CC1=NOC(=O)/C1=C/c1ccc(O)c(Cl)c1	0	2	5	/	/	12	/
CC(C)CNS(=O)(=O)CC1NCc2ccccc21 (centres undefined)	/	/	-3	/	/	3	/
